Common to all, as to assay type: functional
For experiment [1], the system named is Plasmodium falciparum. Nature of the experiment: GSK_TCMDC: Inhibition of Plasmodium falciparum 3D7 in whole red blood cells, using parasite LDH activity as an index of growth. Test compounds present at 2uM.
Experiment [2] deals with Plasmodium falciparum. As to the kind of experiment: GSK_TCMDC: Inhibition of Plasmodium falciparum Dd2 in whole red blood cells, using parasite LDH activity as an index of growth. Test compounds present at 2uM.
The subject of experiment [3] is HepG2. As to the kind of experiment: GSK_TCMDC: Percent inhibition of human HepG2 cell line. Test compounds present at 10uM.

As for `COc1ccc2nccc([C@@H](O)CN3CCC(NCCOc4ccc(F)cc4[N+](=O)[O-])CC3)c2c1.O=C(O)C(=O)O`, the Inhibition (usually how much of the control response was suppressed) in experiment [1] is given as 99%; in experiment [2], 92%; in experiment [3], 8%.

`CCc1ccc(O)c(-c2cc(C(=O)Nc3cccnc3)[nH]n2)c1`: the Inhibition came out at 98% in experiment [1], 99% in experiment [2] and 0% in experiment [3].

With `Cc1nc(Nc2ccc(C)c(Cl)c2)c2c(C)noc2n1`, the Inhibition in experiment [1] is 94%; in experiment [2] it was 72%; in experiment [3], 0%.

In the case of `Clc1ccc(-c2nc3cc(-c4ccc5nc(-c6ccc(Cl)cc6)[nH]c5c4)ccc3[nH]2)cc1`, the Inhibition is on record as 100% in experiment [1], 99% in experiment [2] and 59% in experiment [3].

Consider `Fc1ccc2[nH]c(-c3cccc(-c4ccc(CN5CCC(CCN6CCCCC6)CC5)cc4)c3)nc2c1.O=C(O)C(F)(F)F`, for which the Inhibition in experiment [1] stood at 100%; in experiment [2], 100%; in experiment [3], 91%.

For `Cn1c(CN2CCC(N3CCc4cc(NC(=O)c5ccco5)ccc43)C2)cc2ccccc21` (stereo not given), the Inhibition is on record as 91% in experiment [1], 92% in experiment [2] and 0% in experiment [3].

On to `CC(C)(C)OC(=O)Cn1cnc2cc(NC(=O)c3cc([N+](=O)[O-])cc([N+](=O)[O-])c3)ccc21`, for which the Inhibition in experiment [1] came out at 100%; in experiment [2] it was 97%; in experiment [3] it was 11%.

Turning to `CC(C)(C)N1CCC(N(Cc2ccc(-c3ccc(C(F)(F)F)cc3)cc2)C(=O)Cn2c(CCc3cccc(F)c3F)cc(=O)c3cccnc32)CC1.O=C(O)C(O)C(O)C(=O)O`, the Inhibition in experiment [1] came out at 100%; in experiment [2], 63%; in experiment [3], 100%.

As to `Cc1ccc2sc(N3CCN(C(=O)c4ccc([N+](=O)[O-])o4)CC3)nc2c1C`, the Inhibition is recorded as 90% in experiment [1], 86% in experiment [2] and 0% in experiment [3].

As for `COc1cccc(C23NC(=Nc4nc5ccccc5[nH]4)NC2(c2cccc(OC)c2)NC(=Nc2nc4ccccc4[nH]2)N3)c1` (stereo not given), the results for the Inhibition in experiment [1], in experiment [2] and in experiment [3] were 100%, 99% and 0%, respectively.

The record behind these values is ChEMBL document CHEMBL1157539, “Thousands of chemical starting points for antimalarial lead identification” (Nature, 2010).
